Data taken from PubChem BioAssay (NCI).
The panel holds about 83,000 compounds, 20% with a hit somewhere; the sample as a whole holds those more often.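 Plates (96-well) were seeded with cells, treated with compound at one concentration, and incubated for 48 hours before percent growth was determined.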 Unmarked numbers belong to inactive results. The source made the active and inactive calls. Rule for the calls: active = growth percent below 10; inactive = the rest.

Experiments:
Test in all cases: NCI-60 one-dose screen, 48 h (100 = growth as untreated, 0 = no growth, -100 = all killed)
Settings in all cases: 10 µM
T-47D breast = system: T-47D breast
BT-549 breast = system: BT-549 breast
MDA-MB-435 melanoma = system: MDA-MB-435 melanoma
SW-620 colon = system: SW-620 colon
MCF7 breast = system: MCF7 breast
HCT-116 colon = system: HCT-116 colon
HCC-2998 colon = system: HCC-2998 colon
KM12 colon = system: KM12 colon
MDA-MB-468 breast = system: MDA-MB-468 breast

CN1C(=O)/C(=C/c2ccc3ncsc3c2)NC1=NC12CC3CC(CC(O)(C3)C1)C2
growth (T-47D breast): 11.7% | growth (BT-549 breast): -39.9% (active) | growth (MDA-MB-435 melanoma): 27.4% | growth (SW-620 colon): 5.62% (active) | growth (MCF7 breast): -20.1% (active) | growth (HCT-116 colon): 17.3% | growth (HCC-2998 colon): 10.1% | growth (KM12 colon): 10.4% | growth (MDA-MB-468 breast): -5.71% (active)

Cn1cc(/C=N/Nc2cccc(Cl)n2)c2ccccc21
growth (T-47D breast): 47.2% | growth (BT-549 breast): 43.4% | growth (MDA-MB-435 melanoma): 10.7% | growth (SW-620 colon): 65.9% | growth (MCF7 breast): 35.9% | growth (HCT-116 colon): 33.3% | growth (HCC-2998 colon): 48.5% | growth (KM12 colon): 33.1% | growth (MDA-MB-468 breast): -1.15% (active)

CC[C@]12C=CCN3CC[C@@]4(c5cc(C#CCNc6ccc(C)c(Nc7nccc(-c8cccnc8)n7)c6)c(OC)cc5N(C)[C@H]4[C@@](O)(C(=O)OC)[C@@H]1OC(C)=O)C32 (some centres undefined)
growth (T-47D breast): 45.5% | growth (BT-549 breast): -3.24% (active) | growth (MDA-MB-435 melanoma): 34% | growth (SW-620 colon): 50% | growth (MCF7 breast): 21.7% | growth (HCT-116 colon): 27.2% | growth (HCC-2998 colon): 41.2% | growth (KM12 colon): 44.9% | growth (MDA-MB-468 breast): 1.75% (active)

Cc1cc(C)nc(NS(=O)(=O)c2ccc(N/C(N)=N/c3nccc(-c4ccccc4)n3)cc2)n1
growth (T-47D breast): 25.1% | growth (BT-549 breast): 83.7% | growth (MDA-MB-435 melanoma): 86% | growth (SW-620 colon): 93.8% | growth (MCF7 breast): 37% | growth (HCT-116 colon): 76.6% | growth (HCC-2998 colon): 85.3% | growth (KM12 colon): 78.8% | growth (MDA-MB-468 breast): 64.2%

O=C(Nc1nc2ccc([N+](=O)[O-])cc2s1)Nc1ccccc1I
growth (T-47D breast): -16.7% (active) | growth (BT-549 breast): -18.9% (active) | growth (MDA-MB-435 melanoma): -7.59% (active) | growth (SW-620 colon): 7.65% (active) | growth (MCF7 breast): -13.9% (active) | growth (HCT-116 colon): -18.8% (active) | growth (HCC-2998 colon): 4.48% (active) | growth (KM12 colon): 2.86% (active) | growth (MDA-MB-468 breast): -25.8% (active)

O=C1Nc2ccc(Cl)cc2/C1=C/c1cccc(OCc2ccccc2)c1
growth (T-47D breast): 12.5% | growth (BT-549 breast): 41.9% | growth (MDA-MB-435 melanoma): 35.4% | growth (SW-620 colon): 45.4% | growth (MCF7 breast): 9.65% (active) | growth (HCT-116 colon): 17% | growth (HCC-2998 colon): 50.6% | growth (KM12 colon): 38.9% | growth (MDA-MB-468 breast): -10.2% (active)
